A short description of test [1]: NCI Yeast Anticancer Drug Screen. Data for the rad50 strain (AID 155).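 Also: 0% = growth of vehicle-only cultures of the same strain.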 Particulars: S. cerevisiae rad50 strain growth inhibition, stronger effect = higher value. The gist of the method:
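Compounds were tested on a yeast strain with an engineered DNA damage repair alteration; the reported value is growth inhibition normalised to vehicle treatment.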

Test [2] can be described thus: NCI Yeast Anticancer Drug Screen. Data for the mec2-1 strain (AID 157). Particulars: S. cerevisiae mec2-1 strain, stronger effect = higher value. In short, it runs like this:
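Yeast mec2-1 mutant treated with compound. Readout: growth inhibition vs vehicle controls.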

A short description of test [3]: NCI Yeast Anticancer Drug Screen. Data for the sgs1 mgt1 strain (AID 161).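 Also: 0% = growth of cultures given vehicle only.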 Particulars: S. cerevisiae sgs1 mgt1 strain, stronger effect = higher value. The gist of the method: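 Read-out: growth inhibition vs vehicle controls. Cells: mutant yeast strain deficient in DNA damage repair.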
Test [4] in a line: NCI Yeast Anticancer Drug Screen. Data for the cln2 rad14 strain (AID 165).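 Also: 0% = growth equal to vehicle treated cultures.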 Particulars: S. cerevisiae cln2 rad14 strain, stronger effect = higher value. The gist of the method:
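cln2 rad14 yeast strain; compound exposure; growth inhibition read vs vehicle controls.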

Test [5] can be described thus: NCI Yeast Anticancer Drug Screen. Data for the bub3 strain (AID 167). Particulars: S. cerevisiae bub3 mutant strain, stronger effect = higher value. The gist of the method:
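Growth of a checkpoint-deficient yeast mutant is measured after compound exposure. Values represent inhibition relative to vehicle.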

A short description of test [6]: NCI Yeast Anticancer Drug Screen. Data for the mlh1 rad18 strain (AID 175). The note with it: S. cerevisiae mlh1 rad18 strain growth inhibition, stronger effect = higher value. In short, it runs like this: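 Yeast w/ defined DNA-repair lesions; compound exposure; growth vs vehicle controls → % inhibition.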
Setting [7] is: at 5.0 µM (retest, dose inferred, filed as 0.5).
Where [8] appears, read: at 50.0 µM (retest, dose inferred, filed as 5.0).

The structures appear in SMILES notation. Compounds without any hit were thinned out: in the full panel of roughly 79,000, 15% have a hit. Values without a mark were called inactive. Activity calls are given as the source filed them. Rule as the data show it: active = growth inhibition above about 70%; inactive = the rest.

Consider `Nc1ncnc2c1cnn2C1CCCCC1`, for which the growth inhibition in test [1] (setting [7]) was 3%; in test [1] (setting [8]), 79% (active); in test [1] (at 50.0 µM), 30.2%; in test [2] (setting [7]), -2%; in test [2] (setting [8]) it was 46%; in test [2] (at 50.0 µM), 58.8%. Further, the growth inhibition in test [3] (setting [7]) was 0%; in test [3] (setting [8]) it was 45%; in test [3] (at 50.0 µM), 14.9%; in test [4] (setting [7]), -1%; in test [4] (setting [8]), 68%; in test [4] (at 50.0 µM) it was 36.3%. In addition, the growth inhibition in test [5] (setting [7]) was -2%; in test [5] (setting [8]), 58%; in test [5] (at 50.0 µM) it was 32.7%; in test [6] (setting [7]), 1%; in test [6] (setting [8]), 75% (active); in test [6] (at 50.0 µM) it was 71.2% (active).
In the case of `CCNC(=S)NC1CCCCCCCCCCC1`, the growth inhibition was 99% (active) in test [1] (setting [7]); 100% (active) in test [1] (setting [8]); 87.8% (active) in test [1] (at 50.0 µM); 99% (active) in test [2] (setting [7]); 99% (active) in test [2] (setting [8]); 75.3% (active) in test [2] (at 50.0 µM). The growth inhibition in test [3] (setting [7]) was 26%; in test [3] (setting [8]), 88% (active); in test [3] (at 50.0 µM), 87.2% (active); in test [4] (setting [7]), 51%; in test [4] (setting [8]), 59%; in test [4] (at 50.0 µM) it was 20.8%. Moreover, the growth inhibition was 40% in test [5] (setting [7]); 81% (active) in test [5] (setting [8]); 82.9% (active) in test [5] (at 50.0 µM); 100% (active) in test [6] (setting [7]); 100% (active) in test [6] (setting [8]); 69.2% in test [6] (at 50.0 µM).
As for `OCC1(c2ccccc2)OC1c1ccccc1` (configuration not stated), the growth inhibition in test [1] (setting [7]) was -156%; in test [1] (setting [8]), -20%; in test [1] (at 50.0 µM), 72.1% (active); in test [2] (setting [7]), -50%; in test [2] (setting [8]), -27%; in test [2] (at 50.0 µM), 62.6%. The growth inhibition was -65% in test [3] (setting [7]); 16% in test [3] (setting [8]); 37.6% in test [3] (at 50.0 µM); -66% in test [4] (setting [7]); -34% in test [4] (setting [8]); 69.5% in test [4] (at 50.0 µM). Besides, the growth inhibition in test [5] (setting [7]) was -71%; in test [5] (setting [8]), -51%; in test [5] (at 50.0 µM), 74.8% (active); in test [6] (setting [7]), -146%; in test [6] (setting [8]) it was -44%; in test [6] (at 50.0 µM), 68%.
On to `N=C1c2ccccc2-c2ccccc21`, for which the growth inhibition in test [1] (setting [7]) is 49%; in test [1] (setting [8]) it was 49%; in test [1] (at 50.0 µM), 66%; in test [2] (setting [7]), 22%; in test [2] (setting [8]) it was 17%; in test [2] (at 50.0 µM) it was 37.2%. Moreover, the growth inhibition in test [3] (setting [7]) is 10%; in test [3] (setting [8]) it was 11%; in test [3] (at 50.0 µM), 40.2%; in test [4] (setting [7]), 12%; in test [4] (setting [8]), 3%; in test [4] (at 50.0 µM), 12.1%. Also, the growth inhibition in test [5] (setting [7]) is 19%; in test [5] (setting [8]), 24%; in test [5] (at 50.0 µM) it was 22.9%; in test [6] (setting [7]), 21%; in test [6] (setting [8]), 21%; in test [6] (at 50.0 µM), 26.8%.
On to `COC(=O)C1(Cc2ccc3c(c2)CCC3)Cc2ccc3c(c2C1O)CCC3` (configuration not stated), for which the growth inhibition in test [1] (setting [7]) is -2%; in test [1] (setting [8]) it was 94% (active); in test [1] (at 50.0 µM) it was 94.6% (active); in test [2] (setting [7]), -1%; in test [2] (setting [8]), 96% (active); in test [2] (at 50.0 µM), 94.3% (active). For the same molecule, the growth inhibition in test [3] (setting [7]) is 15%; in test [3] (setting [8]), 97% (active); in test [3] (at 50.0 µM) it was 89.9% (active); in test [4] (setting [7]) it was -4%; in test [4] (setting [8]) it was 94% (active); in test [4] (at 50.0 µM), 85% (active). In addition, the growth inhibition is -1% in test [5] (setting [7]); 95% (active) in test [5] (setting [8]); 93.7% (active) in test [5] (at 50.0 µM); 4% in test [6] (setting [7]); 94% (active) in test [6] (setting [8]); 85.3% (active) in test [6] (at 50.0 µM).
Consider `CCCCN(CCCC)S(=O)(=O)c1ccccc1`, for which the growth inhibition was 3% in test [1] (setting [7]); 27% in test [1] (setting [8]); 44.7% in test [1] (at 50.0 µM); -4% in test [2] (setting [7]); 3% in test [2] (setting [8]); 32.4% in test [2] (at 50.0 µM). Also, the growth inhibition is 1% in test [3] (setting [7]); 52% in test [3] (setting [8]); 7.85% in test [3] (at 50.0 µM); -1% in test [4] (setting [7]); -9% in test [4] (setting [8]); -11.4% in test [4] (at 50.0 µM). Further, the growth inhibition in test [5] (setting [7]) is 3%; in test [5] (setting [8]), 14%; in test [5] (at 50.0 µM) it was 65.5%; in test [6] (setting [7]), 2%; in test [6] (setting [8]), 17%; in test [6] (at 50.0 µM), 79% (active).
Regarding `CC12CCC(=O)C=C1CCC1C2CCC2(C)C(C(=O)Cn3cnc4c(=S)nc[nH]c43)CCC12` (configuration not stated), the growth inhibition in test [1] (setting [7]) is 11%; in test [1] (setting [8]), 25%; in test [1] (at 50.0 µM), 32.2%; in test [2] (setting [7]), 5%; in test [2] (setting [8]), -6%; in test [2] (at 50.0 µM), 24.6%. The growth inhibition in test [3] (setting [7]) is -2%; in test [3] (setting [8]), 23%; in test [3] (at 50.0 µM) it was 37.5%; in test [4] (setting [7]), -26%; in test [4] (setting [8]) it was 19%; in test [4] (at 50.0 µM) it was 14.8%. The growth inhibition in test [5] (setting [7]) is 0%; in test [5] (setting [8]), 16%; in test [5] (at 50.0 µM), -4.65%; in test [6] (setting [7]) it was -2%; in test [6] (setting [8]), 22%; in test [6] (at 50.0 µM) it was -4.7%.
For `O=C1C=CC(=O)C(c2ccc(Cl)cc2)=C1`, the growth inhibition in test [1] (setting [7]) is 45%; in test [1] (setting [8]) it was 96% (active); in test [1] (at 50.0 µM), 90.8% (active); in test [2] (setting [7]), 54%; in test [2] (setting [8]) it was 97% (active); in test [2] (at 50.0 µM), 93% (active). The growth inhibition in test [3] (setting [7]) was 33%; in test [3] (setting [8]) it was 99% (active); in test [3] (at 50.0 µM) it was 92.8% (active); in test [4] (setting [7]), 40%; in test [4] (setting [8]) it was 99% (active); in test [4] (at 50.0 µM), 91.5% (active). Further, the growth inhibition in test [5] (setting [7]) was 44%; in test [5] (setting [8]) it was 97% (active); in test [5] (at 50.0 µM), 92% (active); in test [6] (setting [7]), 32%; in test [6] (setting [8]), 98% (active); in test [6] (at 50.0 µM) it was 90.8% (active).
In the case of `COc1ccc(C(=O)C2Cc3c(ccc4ccccc34)OC2=O)cc1` (configuration not stated), the growth inhibition in test [1] (setting [7]) was 4%; in test [1] (setting [8]) it was 1%; in test [1] (at 50.0 µM), 2.05%; in test [2] (setting [7]), -2%; in test [2] (setting [8]), -11%; in test [2] (at 50.0 µM), -1.25%. For the same molecule, the growth inhibition was -3% in test [3] (setting [7]); 2% in test [3] (setting [8]); -7.8% in test [3] (at 50.0 µM); 7% in test [4] (setting [7]); 1% in test [4] (setting [8]); 20.1% in test [4] (at 50.0 µM). Also, the growth inhibition was -1% in test [5] (setting [7]); -2% in test [5] (setting [8]); -30.4% in test [5] (at 50.0 µM); -5% in test [6] (setting [7]); -5% in test [6] (setting [8]); -11.3% in test [6] (at 50.0 µM).

For the origin of these results see PubChem BioAssay (NCI).
